Results filed as inconclusive are left out. Calls of active or inactive are those of the source. The call rests on the fitted dose curve.

Here are results for 40 compounds from PubChem BioAssay AID720518 (National Center for Advancing Translational Sciences (NCATS), 2013).

A short description of this assay: qHTS for Inhibitors of Cell Surface uPA Generation: Wild-type Protective Antigen (WT-PrAg) Counterscreen for Cherry-picked Compounds. Further: 0% is about no effect. The following applies: cells, WT protective antigen toxicity counterscreen; series mostly up to 115 µM; activity (protection): at the top concentration. (In general: In qHTS, concentration-response curves come from the screen itself.)
On to `Cc1nc2ccc(Br)cn2c1C(=O)N/N=C\c1ccccc1Cl`, for which the “activity (protection)” value is 1.22% (inactive).
Regarding `COc1ccccc1NS(=O)(=O)c1cc(NC(=O)CCc2nc3ccccc3c(=O)[nH]2)ccc1C`, the “activity (protection)” value was -1.11% (inactive).
The figure for `Cc1nc(NC(=O)CSc2nnc(C3CC3)n2C)sc1C(=O)N(C)C` is 1.3% (inactive); for `COc1ccc(C(=O)N2CCN(c3ccc(C(C)=O)cc3)CC2)cc1S(=O)(=O)N1CCCC1` it is -0.95% (inactive).
With `COc1ccccc1-c1ccc(SCC(=O)NCCc2ccccc2)nn1`, the “activity (protection)” value was -1.14% (inactive).
For the compound `O=C(O)C(Nc1nc(C(F)(F)F)nc2ccccc12)c1ccccc1` (stereo not given), the “activity (protection)” value was 1.14% (inactive).
The figure for `COC(=O)CNC(=O)COC(=O)/C=C/c1ccccc1[N+](=O)[O-]` is -1.21% (inactive); for `CCn1c2ccccc2c2n[nH]c(=S)nc21` it is -0.605% (inactive); for `Cc1ccsc1/C=C(\C#N)C(=O)NC1CCS(=O)(=O)C1` (stereo not given) it is -0.97% (inactive).
Regarding `COCCOc1ccc(C(F)(F)F)cc1NC(=O)COC(=O)Cc1c[nH]c2ccccc12`, the “activity (protection)” value was -0.946% (inactive).
The figure for `CCOc1ncccc1C(=O)NCc1ccccc1Cl` is 1.05% (inactive); for `Cc1cc(C)nc(NC(=O)CSc2nccc(C)n2)n1` it is -1.49% (inactive); for `O=C(NNC(=O)c1ncc(Cl)c(Cl)c1Cl)c1ccc(F)cc1` it is 0.595% (inactive).
With `COc1ccc(NC(=O)c2cccnc2N2CCOCC2)cc1`, the “activity (protection)” value is 0.0263% (inactive).
As for `COc1ccc(NC(=O)c2nn(C)c3c2CS(=O)(=O)c2ccccc2-3)cc1`, the “activity (protection)” value was -0.433% (inactive).
As for `COc1cccc(-n2c(SCC(=O)Nc3cc(C)on3)nc3c([nH]c4ccccc43)c2=O)c1`, the “activity (protection)” value was 10.9% (inactive).
With `CCOc1ccc(-n2cnc3scc(-c4ccc(OC)c(OC)c4)c3c2=O)cc1`, the “activity (protection)” value was -2.53% (inactive).
As for `COc1ccc(C(=O)OCC(=O)N(C)C2CCS(=O)(=O)C2)cc1S(=O)(=O)N(C)Cc1ccccc1` (stereo not given), the “activity (protection)” value was 1.43% (inactive).
In the case of `CCOC(=O)[C@H]1[C@H]2COc3ccc(Br)cc3[C@@H]2N2C(=O)c3c(C)cc(C)cc3NC(=O)[C@@]12C`, the “activity (protection)” value was 1.23% (inactive).
To `Cc1ccc(S(=O)(=O)N2CCC(C)CC2)cc1` belongs 0.504% (inactive).
As for `CCN(CC)CCNC(=O)/C(=C/c1cn(CC)c2ccccc12)NC(=O)c1cc(OC)c(OC)c(OC)c1`, the “activity (protection)” value is 0.845% (inactive).
To `CCOc1cc(/C=N/Nc2cc(C)nc3ccc(C)cc23)ccc1O` belongs -0.441% (inactive); to `COc1ccc(S(=O)(=O)N2CCOCC2)cc1NC(=O)CN1C(=O)NC2(CCCC2)C1=O`, -0.48% (inactive).
As to `CCOC(=O)N1CCc2c(sc3nc4n(c(=O)c23)N=C(C)CS4)C1`, the “activity (protection)” value is -1.1% (inactive).
As for `Cc1ccc(CN2CCN(Cc3cc4ccccc4o3)CC2CCO)cc1` (stereo not given), the “activity (protection)” value is -0.17% (inactive).
The figure for `COc1ccccc1N1CCN(CC(=O)c2c(C)[nH]c3ccccc23)CC1` is 3.92% (inactive); for `COc1ccc(/C(N)=N/OC(=O)Cc2ccccc2OC)cc1` it is 0.289% (inactive).
Turning to `CC(=O)Nc1nc2ccccc2[nH]1`, the “activity (protection)” value was 0.0855% (inactive).
The figure for `COc1ccc(N(CN2C(=O)c3ccccc3C2=O)C(=O)C(C)C)cc1` is -0.0709% (inactive).
To `O=[N+]([O-])c1ccccc1C=NNC(=S)NN=Cc1ccccc1[N+](=O)[O-]` belongs -1.76% (inactive); to `Cc1ccc(C)c(NC(=O)CCN2CCN(c3ccccc3F)CC2)c1`, 0.501% (inactive); to `CCOC(=O)C1(CCOc2ccccc2)CCN(Cc2ccc(O)c(OC)c2)CC1`, -2.28% (inactive).
The figure for `CCC1Nc2ncnc(N3CCCCC3)c2N(Cc2ccc(Cl)cc2)C1=O` (stereo not given) is 0.603% (inactive); for `Cc1cccc(C(=O)Nc2cc(=O)n(C)c(=O)n2C)c1` it is -1.45% (inactive); for `O=C(NC1CC1)C1CCCN(C(=O)NC2CCCCC2)C1` (stereo not given) it is -1.16% (inactive).
For `Cc1c(C(=O)N2CCN(S(=O)(=O)c3cccs3)CC2)oc2ccc(F)cc12`, the “activity (protection)” value is -0.128% (inactive).
The figure for `C[C@@]12C(=O)N(CC3CCCO3)CC(=O)N1[C@H]1c3cc(Cl)ccc3OC[C@@H]1[C@@H]2c1ccccc1` (stereo not given in full) is -2.18% (inactive); for `NS(=O)(=O)c1ccc(CCNC(=O)c2ccc(Cl)s2)cc1` it is 0.393% (inactive); for `O=[N+]([O-])c1cccc2c(N3CCOCC3)ccnc12` it is -2.37% (inactive).
Turning to `CSc1nc(-c2ccccc2)nc(C(Cl)Cl)n1`, the “activity (protection)” value is -2.51% (inactive).
